# Bioassay records as filed in PubChem.
# An excerpt weighted towards active compounds, which were near 7.3% of everything screened.
# FMDV antiviral: High Throughput Screening for Foot and Mouth Disease Virus Antivirals. FMDV antiviral cell-based qHTS. Potency, µM (titrated, usually from 57.9 µM), without a hit: at the highest dose activity change, negative = inhibition, actives largely listed as inhibitors. hit rate 1.2% among 410,000; calls by dose curve; tested in HEK293T cells; also: read-out not given here; potency is read from the fitted curve at half-maximal effect; nearly all actives have a fitted effect of over 45% in size
# HCMV antiviral: qHTS Assay for inhibitors of the human cytomegalovirus (HCMV); HFF cells, HCMV-luciferase reporter, 72 h; stronger effect = lower value; hit rate 4.5% among 410,000; activity change, negative = inhibition, % at 57.5 µM; AID 1259415, 2018; in the data active = activity change below about -60%; inconclusive = no clear call, values can overlap the other calls; inactive = above about -39%
#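 Luciferase read-out from HCMV-luciferase-infected HFFs (MOI 1 PFU/cell) 72 h post infection at 37C; compounds added after 16 h cell attachment; activity normalized between buffer-only basal and Salinomycin (10uM) inhibitor controls.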
# Vaccinia mCherry: qHTS for Stage-Specific Inhibitors of Vaccinia Orthopoxvirus: mCherry Reporter Primary qHTS | Vaccinia virus mCherry reporter infection, fluorescence | Potency, µM (series often up to 36.5 µM), without a hit: at the highest dose activity change, negative = inhibition, hits mostly inhibitors | hit rate 0.63% among 310,000; calls by dose curve; tested in A549 cells; also: potency is read from the fitted curve at half-maximal effect; nearly all actives have a fitted effect of over 35% in size
# VACV Venus inh: qHTS for Stage-Specific Inhibitors of Vaccinia Orthopoxvirus: Venus Reporter Primary qHTS; Potency, µM (highest dose often 36.5 µM), for inactives: top-dose activity change, negative = inhibition, most hits filed as inhibitors; Vaccinia virus Venus reporter expression, fluorescence; AID 720580, 2013; hit rate 0.46% among 330,000; calls by dose curve; tested in A549 cells; also: potency is read from the fitted curve at half-maximal effect; nearly all actives have a fitted effect of over 30% in size
# HCV inh: qHTS Assay for Inhibitors of Hepatitis C Virus (HCV) | Huh7.5.1 HCVcc-Cre infection, luciferase reporter, 44 h | Potency, µM (highest dose often 41.8 µM), for inactives: top-dose activity change, negative = inhibition, usual class: inhibitors | hit rate 3.4% among 340,000 | AID 651820, 2012; active = well fitted inhibition curve with a large enough effect; inconclusive = small, poorly fitted or top-dose-only effect, or another doubt; inactive = no such curve, though single readings can be large or run the other way; also: potency is read from the fitted curve at half-maximal effect
#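 Cells (1,000/well) were plated 4 h before compound, then infected with HCVcc-Cre virus (~0.5 moi). After 44 h further culture, infection was read as luciferase luminescence following a 15 min substrate incubation at room temperature.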
# An asterisk follows results filed as active; i = inactive; ? = inconclusive; · = not tested or not shown; [ ] = remark or other dose. % is scaled to controls: 0 for no effect and ±100 for the full control effect.
SMILES,FMDV antiviral,HCMV antiviral,Vaccinia mCherry,VACV Venus inh,HCV inh
Cc1ccc(N(C)C(=O)Cn2cnc3onc(-c4ccc(F)cc4)c3c2=O)cc1C,0%,3,-9%,-9%,·
Cc1nn(C(=O)c2ccc(Cl)cc2)c(C)c1S(=O)(=O)N1CCOCC1,-5%,-2,4%,-6%,·
O=C(N/N=C\c1cn(-c2ccccc2)nc1-c1ccccc1)c1ccc(Br)o1,?,75,?,-29%,4µM*
CC(C)(C)c1csc(NC(=O)CCS(=O)(=O)c2ccc(F)cc2)n1,?,-24,7.1µM*,7.9µM*,·
CSc1ccc(CCNC(=O)c2ccc3c(c2)nc2n3CCCCC2)cc1,-28%,-76*,-2%,-7%,·
C[C@]12CC[C@@H](O)C[C@@H]1CC[C@@H]1[C@@H]2CC[C@]2(C)C(=O)[C@H](O)C[C@@H]12,-21%,·,-9%,-9%,·
Cc1ccccc1-c1cncnc1NCc1ccccc1,-12%,·,·,·,·
O=C(NC(NC(=S)Nc1ccccc1)C(Cl)(Cl)Cl)c1cccc(Cl)c1 (stereo unspecified),·,-78*,?,?,11µM*
O=C(NCCc1ccccc1)C(=O)c1c(-c2ccccc2)cc2ccccn12,79%,-33,-13%,-5%,5%
O=c1oc2ccccc2cc1-c1cn2ccccc2n1,7.9µM*,-63*,-7%,?,?
COc1cc(OC)cc(C(=O)O/N=C(\N)c2ccncc2)c1,9%,40,-10%,-24%,-27%
COc1ccc(CNc2ncncc2-c2ccccc2C(F)(F)F)c(OC)c1,-2%,·,·,·,·
CCOc1ccc(-n2c(-c3ccc(Cl)cc3)c[n+]3c2SCC3)cc1,?,?,i,-7%,-25%
c1ccc2c(c1)nc(N1CCCCC1)c1ccccc12,-24%,-20,i,-4%,?
O=C(NC(=S)NNC(=O)c1cnccn1)c1ccc(Cl)cc1,24%,94,-20%[7.34 µM],-14%[7.34 µM],?
CC(=O)/C(C#N)=C1\NC(=O)C(Cc2ccccc2)S1 (stereo unspecified),60%,-99*,?,119%,-5%
CCOC(=O)C1=CCC(c2ccc([N+](=O)[O-])cc2)N(S(=O)(=O)c2ccc(C)cc2)C1 (stereo unspecified),·,-6,·,·,·
CCCn1ccc2c(OCC(=O)Nc3ccc(F)cc3F)cccc2c1=O,-24%,-14,-8%,-5%,·
Cn1cnc2c(=O)oc3ccc(S(=O)(=O)Nc4ccc(F)cc4)cc3c21,-25%,16,-5%,1%,·
O=C(Nc1ccccc1-c1ccccc1)c1ccc(Cl)c([N+](=O)[O-])c1,-9%,-32,20µM*,13µM*,?
Cc1cccc(NC(=O)/C(C#N)=C\c2cc(C)n(-c3ccc(C(=O)O)cc3)c2C)c1,-14%,-61*,i,-6%,-17%
OCCC#Cc1ccc(F)c(-c2noc3ccccc23)c1,·,-10,·,·,·
COc1ccc(OC)c(NC(=O)c2nnn(CC(=O)Nc3ccc(C(C)C)cc3)c2N)c1,-13%,-63*,-17%[7.34 µM],-11%[7.34 µM],·
Cc1cnc(C)c(-c2cccc3c2OC(CNC(=O)CN2C(=O)c4ccccc4C2=O)C3)n1 (stereo unspecified),1%,·,i,-14%,·
Cc1cc(C)c(C)c(OCC(=O)O/N=C(\N)c2ccccn2)c1,-5%,-10,·,-18%,10µM*
O=C(c1ccccc1)N1CCN(C(=O)N2CCOCC2)CC1,-7%,57,·,·,13%
CCOc1ccc(CCN2C(=O)C(=O)N([C@@H](Cc3ccccc3)CN3CCC[C@H]3CN3C(=O)C(=O)NC[C@@H]3Cc3ccccc3)C[C@@H]2Cc2ccccc2)cc1,?,-65*,?,?,·
CCOc1ccccc1N(CC(=O)Nc1cccnc1)S(=O)(=O)c1ccc(C)cc1,29%,-28,-12%,-10%,-11%
COC(=O)c1cc(Br)c(=O)n(CCc2ccccc2)c1,-15%,-103*,·,-6%,8%
